Source: PubChem BioAssay (Tox21)
Inconclusive results are not listed. Active and inactive are the calls of the source. The call rests on the fitted dose curve; in most records, active means well fitted curve in the direction sought with a large enough effect in the repeat runs; inconclusive means weak or mixed curves; inactive means no such curve, though single readings can be large; an effect the other way counts as inactive or inconclusive.

Legend:
[1] = target: Cytochrome P450 2D6 (Homo sapiens) (UniProt P10635); assay: Cytochrome P450 Family 2 Subfamily D Member 6 (CYP2D6) small molecule antagonists: luciferase reporter qHTS assay (AID 1671196); further: nearly all actives have a fitted effect of over 50% in size; further: potency means the concentration at half of the fitted maximal effect; on activity change, negative = inhibition: series mostly up to about 120 µM
Sequence of Cytochrome P450 2D6 (Homo sapiens) (P10635 whole entry, looked up): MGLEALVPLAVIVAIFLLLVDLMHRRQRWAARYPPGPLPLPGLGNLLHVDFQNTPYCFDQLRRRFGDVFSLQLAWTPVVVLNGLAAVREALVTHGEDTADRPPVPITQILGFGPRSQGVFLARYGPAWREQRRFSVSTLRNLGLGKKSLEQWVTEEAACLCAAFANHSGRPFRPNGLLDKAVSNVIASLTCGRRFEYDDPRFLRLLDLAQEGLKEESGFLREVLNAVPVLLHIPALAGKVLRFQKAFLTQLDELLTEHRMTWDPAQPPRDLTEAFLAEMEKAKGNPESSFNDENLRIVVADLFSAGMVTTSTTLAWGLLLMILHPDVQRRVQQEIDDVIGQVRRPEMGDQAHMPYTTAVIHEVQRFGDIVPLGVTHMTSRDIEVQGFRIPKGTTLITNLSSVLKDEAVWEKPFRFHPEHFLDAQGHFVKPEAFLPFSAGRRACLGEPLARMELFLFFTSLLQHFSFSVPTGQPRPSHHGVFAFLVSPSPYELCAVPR
Summary of the method: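 Cell-free P450-Glo system: CYP2D6 with proluciferin substrate was pre-incubated with compound for 10 min, then reacted with NADPH regeneration for 1 h at room temperature. Luciferin product was detected after 20 min, and data were reported as relative luminescence units.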

[2] = target: Cytochrome P450 2C19 (Homo sapiens) (UniProt P33261); assay: Cytochrome P450 Family 2 Subfamily C Member 19 (CYP2C19) small molecule antagonists: luciferase reporter qHTS assay (AID 1671197); further: nearly all actives have a fitted effect of over 65% in size; further: potency means the concentration at half of the fitted maximal effect; on activity change, negative = inhibition: series mostly up to about 120 µM
Sequence of Cytochrome P450 2C19 (Homo sapiens) (P33261 whole entry, looked up): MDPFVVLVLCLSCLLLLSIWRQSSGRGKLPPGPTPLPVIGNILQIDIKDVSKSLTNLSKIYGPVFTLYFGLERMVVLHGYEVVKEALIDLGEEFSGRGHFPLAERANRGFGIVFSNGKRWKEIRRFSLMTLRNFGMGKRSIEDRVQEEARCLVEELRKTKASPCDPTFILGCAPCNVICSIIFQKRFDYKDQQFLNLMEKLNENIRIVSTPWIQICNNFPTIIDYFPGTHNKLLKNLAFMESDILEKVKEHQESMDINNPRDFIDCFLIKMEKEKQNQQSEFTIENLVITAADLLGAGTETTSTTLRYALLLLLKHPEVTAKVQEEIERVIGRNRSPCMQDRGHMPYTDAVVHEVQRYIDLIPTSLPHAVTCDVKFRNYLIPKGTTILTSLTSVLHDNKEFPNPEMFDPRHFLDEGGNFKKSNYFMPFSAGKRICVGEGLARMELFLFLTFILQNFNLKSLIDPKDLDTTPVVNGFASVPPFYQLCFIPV
Summary of the method: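 Compounds were tested on CYP2C19 activity via proluciferin conversion to luciferin. The 37C, 1 h reaction followed NADPH addition; detection reagent stopped it.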

[3] = target: Cytochrome P450 2C9 (Homo sapiens) (UniProt P11712); assay: Cytochrome P450 Family 2 Subfamily C Member 9 (CYP2C9) small molecule antagonists: luciferase reporter qHTS assay (AID 1671198); further: nearly all actives have a fitted effect of over 50% in size; further: potency means the concentration at half of the fitted maximal effect; on activity change, negative = inhibition: series mostly up to about 120 µM
Sequence of Cytochrome P450 2C9 (Homo sapiens) (P11712 whole entry, looked up): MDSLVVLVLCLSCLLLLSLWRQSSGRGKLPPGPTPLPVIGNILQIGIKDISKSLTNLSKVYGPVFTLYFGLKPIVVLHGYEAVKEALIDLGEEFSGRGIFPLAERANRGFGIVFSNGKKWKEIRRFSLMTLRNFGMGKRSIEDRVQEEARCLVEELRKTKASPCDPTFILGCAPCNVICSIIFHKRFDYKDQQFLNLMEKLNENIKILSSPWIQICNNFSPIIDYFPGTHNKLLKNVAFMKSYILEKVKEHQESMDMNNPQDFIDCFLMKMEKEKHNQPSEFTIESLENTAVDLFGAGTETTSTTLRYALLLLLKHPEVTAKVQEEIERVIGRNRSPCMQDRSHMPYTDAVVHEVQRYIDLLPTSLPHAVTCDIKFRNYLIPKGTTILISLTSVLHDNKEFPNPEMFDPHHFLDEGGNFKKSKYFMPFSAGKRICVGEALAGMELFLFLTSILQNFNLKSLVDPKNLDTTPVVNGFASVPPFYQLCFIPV
Summary of the method: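 Enzyme-substrate mix preincubated with compound 10 min at room temperature; reaction started with NADPH regeneration solution, 1 h 37C. Luminescent luciferin product read after 20 min detection reagent.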

[4] = target: Cytochrome P450 1A2 (Homo sapiens) (UniProt P05177); assay: Cytochrome P450 Family 1 Subfamily A Member 2 (CYP1A2) small molecule antagonists: luciferase reporter qHTS assay (AID 1671199); further: nearly all actives have a fitted effect of over 50% in size; further: potency means the concentration at half of the fitted maximal effect; on activity change, negative = inhibition: series mostly up to about 120 µM
Sequence of Cytochrome P450 1A2 (Homo sapiens) (P05177 whole entry, looked up): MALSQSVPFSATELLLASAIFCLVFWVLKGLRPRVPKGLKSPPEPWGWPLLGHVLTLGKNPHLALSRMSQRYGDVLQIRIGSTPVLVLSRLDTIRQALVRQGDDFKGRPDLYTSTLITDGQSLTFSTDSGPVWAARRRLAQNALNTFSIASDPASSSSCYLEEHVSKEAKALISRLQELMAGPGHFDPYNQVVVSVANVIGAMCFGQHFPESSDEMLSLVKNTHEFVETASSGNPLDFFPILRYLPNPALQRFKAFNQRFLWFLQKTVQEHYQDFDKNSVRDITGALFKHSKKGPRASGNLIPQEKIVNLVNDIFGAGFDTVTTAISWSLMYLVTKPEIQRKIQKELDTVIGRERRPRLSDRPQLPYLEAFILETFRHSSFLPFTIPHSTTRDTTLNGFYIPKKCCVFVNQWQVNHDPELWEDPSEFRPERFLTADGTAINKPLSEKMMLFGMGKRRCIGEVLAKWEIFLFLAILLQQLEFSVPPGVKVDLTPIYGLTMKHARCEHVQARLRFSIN
Summary of the method: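 P450-Glo CYP1A2 enzyme–proluciferin substrate mix with compound 10 min at room temperature, then NADPH regeneration 1 h at room temperature. Luciferin detection reagent added, luminescence read after 20 min; furafylline positive control.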

[5] = target: Voltage-gated inwardly rectifying potassium channel KCNH2 (Homo sapiens) (UniProt Q12809); assay: Human Ether-a-go-go-Related Gene (hERG) channel small molecule antagonists: fluorescence cell-based qHTS assay (AID 1671200);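 further: hERG-expressing U2OS cells given a thallium stimulus after FluxOR II dye loading; series mostly up to about 77 µM; nearly all actives have a fitted effect of over 50% in size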
Sequence of Voltage-gated inwardly rectifying potassium channel KCNH2 (Homo sapiens) (Q12809 whole entry, looked up): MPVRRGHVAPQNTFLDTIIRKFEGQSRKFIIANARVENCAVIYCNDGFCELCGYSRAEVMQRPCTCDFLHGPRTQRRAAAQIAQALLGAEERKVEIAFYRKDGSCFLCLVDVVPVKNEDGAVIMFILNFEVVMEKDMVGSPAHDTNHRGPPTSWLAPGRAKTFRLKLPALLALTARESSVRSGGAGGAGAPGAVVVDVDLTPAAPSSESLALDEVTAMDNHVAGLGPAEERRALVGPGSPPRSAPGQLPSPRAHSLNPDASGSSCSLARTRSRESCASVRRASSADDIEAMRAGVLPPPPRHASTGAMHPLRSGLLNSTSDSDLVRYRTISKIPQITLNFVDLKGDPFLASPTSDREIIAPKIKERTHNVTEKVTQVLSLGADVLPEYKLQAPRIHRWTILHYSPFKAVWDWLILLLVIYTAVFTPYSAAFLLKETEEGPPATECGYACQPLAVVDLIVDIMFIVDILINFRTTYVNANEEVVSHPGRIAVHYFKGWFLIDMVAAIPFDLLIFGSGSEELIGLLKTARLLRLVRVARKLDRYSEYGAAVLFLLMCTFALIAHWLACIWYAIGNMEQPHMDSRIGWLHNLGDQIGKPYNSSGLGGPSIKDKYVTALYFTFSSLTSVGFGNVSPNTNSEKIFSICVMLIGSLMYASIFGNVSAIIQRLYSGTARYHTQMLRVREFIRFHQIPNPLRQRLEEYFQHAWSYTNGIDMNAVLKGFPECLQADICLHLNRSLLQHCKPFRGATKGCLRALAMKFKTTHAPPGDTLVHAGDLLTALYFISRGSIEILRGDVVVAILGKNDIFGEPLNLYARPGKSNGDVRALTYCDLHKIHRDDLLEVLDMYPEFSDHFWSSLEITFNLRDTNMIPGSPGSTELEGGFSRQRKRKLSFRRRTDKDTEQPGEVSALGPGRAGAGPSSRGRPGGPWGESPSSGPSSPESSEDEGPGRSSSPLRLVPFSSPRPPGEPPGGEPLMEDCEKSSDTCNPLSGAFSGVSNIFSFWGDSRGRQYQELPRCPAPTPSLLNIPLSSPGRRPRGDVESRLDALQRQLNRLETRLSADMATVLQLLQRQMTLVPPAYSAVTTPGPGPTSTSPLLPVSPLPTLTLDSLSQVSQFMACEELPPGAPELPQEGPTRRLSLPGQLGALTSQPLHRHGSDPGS
Summary of the method: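 First, 1000 cells per well are seeded and cultured overnight at 37 C. Next, FluxOR II dye is loaded for 1 h at room temperature, protected from light. After 10 more minutes, stimulus is added and fluorescence is read.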

[6] = target: Cytochrome P450 3A4 (Homo sapiens) (UniProt P08684); assay: Cytochrome P450 Family 3 Subfamily A Member 4 (CYP3A4) small molecule antagonists: luciferase reporter qHTS assay (AID 1671201); further: nearly all actives have a fitted effect of over 50% in size; further: potency means the concentration at half of the fitted maximal effect; on activity change, negative = inhibition: series mostly up to about 120 µM
Sequence of Cytochrome P450 3A4 (Homo sapiens) (P08684 whole entry, looked up): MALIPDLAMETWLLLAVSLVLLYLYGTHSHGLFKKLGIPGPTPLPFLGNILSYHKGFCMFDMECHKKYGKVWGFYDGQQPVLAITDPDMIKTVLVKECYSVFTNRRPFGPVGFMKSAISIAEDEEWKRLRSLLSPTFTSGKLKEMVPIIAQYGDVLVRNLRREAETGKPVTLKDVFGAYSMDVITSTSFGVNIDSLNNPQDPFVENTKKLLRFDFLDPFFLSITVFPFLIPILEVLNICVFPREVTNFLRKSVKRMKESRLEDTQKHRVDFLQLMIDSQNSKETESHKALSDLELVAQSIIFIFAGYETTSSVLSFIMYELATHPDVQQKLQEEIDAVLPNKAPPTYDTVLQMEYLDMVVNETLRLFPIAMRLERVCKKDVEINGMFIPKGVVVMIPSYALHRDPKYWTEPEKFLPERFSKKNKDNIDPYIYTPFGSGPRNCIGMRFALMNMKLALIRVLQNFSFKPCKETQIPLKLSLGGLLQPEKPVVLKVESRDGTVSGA
Summary of the method: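 Enzyme and proluciferin substrate are mixed with test chemicals for 10 min, then NADPH regeneration system drives turnover for 1 h at room temperature. A detection reagent halts the reaction; luminescence after 20 min gives relative activity.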
On the % scale 0 is the no-effect control and ±100 the full control effect.

Cc1cccc(NC(=S)N(C)C)c1
inactive: Potency [1] | Potency [3] | Potency [5] | Potency [6]
active: Potency [2] 79.6 µM | Potency [4] 35.6 µM

Nc1cc(S(=O)(=O)O)ccc1S(=O)(=O)O
inactive: Potency [1] | Potency [2] | Potency [3] | Potency [4] | Potency [5] | Potency [6]

COc1cc([N+](=O)[O-])ccc1N
active: Potency [4] 22.4 µM
inactive: Potency [1] | Potency [2] | Potency [3] | Potency [5]

CCCCC(CC)C(=O)OC(C)C (configuration not stated)
inactive: Potency [1] | Potency [2] | Potency [3] | Potency [4] | Potency [5] | Potency [6]

C[C@H]1O[C@H](O[C@H]2[C@H](O)[C@@H](O)[C@@H](O[C@H]3[C@H](O)[C@@H](O)[C@H](O)O[C@@H]3CO)O[C@@H]2CO)[C@H](O)[C@@H](O)[C@@H]1N[C@H]1C=C(CO)[C@@H](O)[C@H](O)[C@H]1O
inactive: Potency [1] | Potency [2] | Potency [3] | Potency [4] | Potency [5] | Potency [6]

C=CCOc1c(Br)cc(C(C)(C)c2cc(Br)c(OCC=C)c(Br)c2)cc1Br
inactive: Potency [1] | Potency [3] | Potency [4] | Potency [5] | Potency [6]
active: Potency [2] 24.6 µM

Cc1cc(O)c2c(c1)C(=O)c1cccc(O)c1C2=O
inactive: Potency [1] | Potency [2] | Potency [3] | Potency [5] | Potency [6]

COc1cccc2sc(N)nc12
inactive: Potency [3] | Potency [5]
active: Potency [1] 11.3 µM | Potency [2] 56.7 µM | Potency [6] 10.1 µM

C1=C\CC/C=C\CC/1
inactive: Potency [1] | Potency [2] | Potency [3] | Potency [5] | Potency [6]

Cc1cc(C)cc([N+](=O)[O-])c1
inactive: Potency [1] | Potency [2] | Potency [3] | Potency [5] | Potency [6]

Cc1ccc(C(=O)C(=O)O)cc1C
inactive: Potency [1] | Potency [2] | Potency [3] | Potency [5] | Potency [6]
active: Potency [4] 30.9 µM

CCCCCCCCC(=O)OCC
inactive: Potency [1] | Potency [2] | Potency [3] | Potency [4] | Potency [5] | Potency [6]

CCOC(=O)C(C)(C)C
inactive: Potency [1] | Potency [2] | Potency [3] | Potency [4] | Potency [5] | Potency [6]

O=C(c1ccc2c(c1)C(=O)OC2=O)c1ccc2c(c1)C(=O)OC2=O
inactive: Potency [1] | Potency [2] | Potency [3] | Potency [5] | Potency [6]

O=C(O)C(=O)Nc1cccc(-c2nn[nH]n2)c1
inactive: Potency [1] | Potency [2] | Potency [3] | Potency [4] | Potency [5] | Potency [6]

CCCCCCCCCCCCC1CO1 (configuration not stated)
inactive: Potency [1] | Potency [2] | Potency [3] | Potency [4] | Potency [5] | Potency [6]

CN(C)CCOCCN(C)CCO
inactive: Potency [2] | Potency [3] | Potency [5] | Potency [6]
active: Potency [1] 20 µM

COc1ccc(N=Nc2cc(C)c(N=Nc3ccc(S(=O)(=O)O)cc3)cc2OC)cc1
active: Potency [3] 63.3 µM
inactive: Potency [1] | Potency [2] | Potency [5] | Potency [6]

Nc1c(NC/C=C\COc2cc(CN3CCCCC3)ccn2)c(=O)c1=O
active: Potency [1] 12 µM | Potency [6] 6.74 µM
inactive: activity change, negative = inhibition [2] -27.3% [at 23.6 µM] | activity change, negative = inhibition [3] -15.9% [at 23.6 µM] | activity change, negative = inhibition [5] 0.241% [at 15.8 µM]

C=C[C@@H](C)CCC=C(C)C
inactive: Potency [1] | Potency [2] | Potency [3] | Potency [5] | Potency [6]

O=CN1CCOCC1
inactive: Potency [1] | Potency [2] | Potency [3] | Potency [5] | Potency [6]

Cc1ccccc1N1CCN(CCc2nnc3n2CCCC3)CC1
inactive: Potency [2] | Potency [3] | Potency [5] | Potency [6]
active: Potency [1] 13.8 µM

CC(=O)OCCCc1ccccc1
inactive: Potency [1] | Potency [2] | Potency [3] | Potency [5] | Potency [6]

CCc1nccnc1C
inactive: Potency [1] | Potency [2] | Potency [3] | Potency [5] | Potency [6]

CC(C)C(=O)c1ccccc1
inactive: Potency [1] | Potency [2] | Potency [3] | Potency [5] | Potency [6]

CC(=O)OC[C@H]1O[C@@H](OC(C)=O)[C@H](OC(C)=O)[C@@H]1OC(C)=O
inactive: Potency [1] | Potency [2] | Potency [3] | Potency [4] | Potency [5] | Potency [6]

CC(=O)OC(C(=O)c1ccccc1)c1ccccc1 (configuration not stated)
active: Potency [1] 35.7 µM | Potency [2] 8.98 µM | Potency [3] 31.9 µM
inactive: Potency [5] | Potency [6]

C[Si]1(C)N[Si](C)(C)N[Si](C)(C)N1
inactive: Potency [1] | Potency [5]
active: Potency [2] 50.2 µM | Potency [3] 63.3 µM | Potency [6] 6.33 µM

CC(C)COC(=O)CCCCC(=O)OCC(C)C
inactive: Potency [1] | Potency [2] | Potency [5] | Potency [6]
active: Potency [3] 22.4 µM | Potency [4] 39.9 µM

CCC(O)C(C)(C)C (configuration not stated)
inactive: Potency [1] | Potency [2] | Potency [3] | Potency [5] | Potency [6]

O=C1OC(=O)c2ccccc21
inactive: Potency [1] | Potency [2] | Potency [3] | Potency [5] | Potency [6]
